Results taken from PubChem BioAssay (NCATS).
Records with an inconclusive call do not appear. The source made the active and inactive calls. Unless noted, calls come from the whole dose curve; as a rule, active = well fitted cell-killing curve with a large enough effect; inconclusive = small, poorly fitted or top-dose-only effect, or effect the other way; inactive = no such curve, though single readings can be large or run the other way.

Key:
[1] = Quantitative High-Throughput drug screen in 47 multiple myeloma cell lines against the NCATS MIPE library collection: KMS28PE_JCRB cell viability assay (AID 1918983); note: nearly all actives have a fitted effect of over 35% in size
Method in brief: (§1)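 Viability after 48 h drug exposure was measured as ATP-dependent luminescence. Cells, 500 per well, sat at 37 °C under 5% CO2; DMSO wells set 100%, media-only wells 0%.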

[2] = Quantitative High-Throughput drug screen in 47 multiple myeloma cell lines against the NCATS MIPE library collection: L363_DSMZ cell viability assay (AID 1918984); note: nearly all actives have a fitted effect of over 40% in size
Method in brief: as §1

[3] = Quantitative High-Throughput drug screen in 47 multiple myeloma cell lines against the NCATS MIPE library collection: KMS34_JCRB cell viability assay (AID 1918985); note: nearly all actives have a fitted effect of over 40% in size
Method in brief: as §1

[4] = Quantitative High-Throughput drug screen in 47 multiple myeloma cell lines against the NCATS MIPE library collection: OCIMY7_PLB cell viability assay (AID 1918987); note: nearly all actives have a fitted effect of over 65% in size
Method in brief: as §1

[5] = Quantitative High-Throughput drug screen in 47 multiple myeloma cell lines against the NCATS MIPE library collection: OCIMY5_PLB cell viability assay (AID 1918988); note: nearly all actives have a fitted effect of over 65% in size
Method in brief: as §1

[6] = Quantitative High-Throughput drug screen in 47 multiple myeloma cell lines against the NCATS MIPE library collection: OPM1_PLB cell viability assay (AID 1918989); note: nearly all actives have a fitted effect of over 40% in size
Method in brief: as §1

[7] = Quantitative High-Throughput drug screen in 47 multiple myeloma cell lines against the NCATS MIPE library collection: SKMM1_PLB cell viability assay (AID 1919863); conditions: SKMM1 myeloma viability, CellTiter-Glo ATP, 48 h; viability: stronger effect = lower value; note: nearly all actives have a fitted effect of over 35% in size
Method in brief: as §1

[8] = Quantitative High-Throughput drug screen in 47 multiple myeloma cell lines against the NCATS MIPE library collection: U266_ATCC cell viability assay (AID 1919864); note: nearly all actives have a fitted effect of over 35% in size
Method in brief: as §1

[9] = Quantitative High-Throughput drug screen in 47 multiple myeloma cell lines against the NCATS MIPE library collection: XG6_PLB cell viability assay (AID 1919865); note: nearly all actives have a fitted effect of over 40% in size
Method in brief: as §1

[10] = Quantitative High-Throughput drug screen in 47 multiple myeloma cell lines against the NCATS MIPE library collection: XG1_PLB cell viability assay (AID 1919866); note: nearly all actives have a fitted effect of over 35% in size
Method in brief: as §1

[11] = Quantitative High-Throughput drug screen in 47 multiple myeloma cell lines against the NCATS MIPE library collection: VP6_DJ cell viability assay (AID 1919867); note: nearly all actives have a fitted effect of over 40% in size
Method in brief: as §1

[12] = Quantitative High-Throughput drug screen in 47 multiple myeloma cell lines against the NCATS MIPE library collection: UTMC2_PLB cell viability assay (AID 1919868); conditions: CellTiter-Glo ATP luminescence, 48 h; viability (% of DMSO control): at 45.8 µM (top of the series) unless noted; note: nearly all actives have a fitted effect of over 55% in size
Method in brief: as §1

[13] = Quantitative High-Throughput drug screen in 47 multiple myeloma cell lines against the NCATS MIPE library collection: PE2_PLB cell viability assay (AID 1919869); note: nearly all actives have a fitted effect of over 35% in size
Method in brief: as §1

[14] = Quantitative High-Throughput drug screen in 47 multiple myeloma cell lines against the NCATS MIPE library collection: PCM6_Riken cell viability assay (AID 1919870); note: nearly all actives have a fitted effect of over 30% in size
Method in brief: as §1

[15] = Quantitative High-Throughput drug screen in 47 multiple myeloma cell lines against the NCATS MIPE library collection: RPMI8226_ATCC cell viability assay (AID 1919871); note: nearly all actives have a fitted effect of over 30% in size
Method in brief: as §1

[16] = Quantitative High-Throughput drug screen in 47 multiple myeloma cell lines against the NCATS MIPE library collection: OPM2_DSMZ cell viability assay (AID 1919872); note: nearly all actives have a fitted effect of over 30% in size
Method in brief: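 Myeloma cells (500 per well) were exposed to MIPE 4.0 compounds by pin transfer and incubated 48 hours at 37C, 5% CO2. Viability was read as ATP by CellTiter-Glo luminescence, normalised to DMSO (100%) and media-only (0%) wells.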

[17] = Quantitative High-Throughput drug screen in 47 multiple myeloma cell lines against the NCATS MIPE library collection: KMS11_JCRBsus cell viability assay (AID 1919873); note: nearly all actives have a fitted effect of over 50% in size
Method in brief: as §1

[18] = Quantitative High-Throughput drug screen in 47 multiple myeloma cell lines against the NCATS MIPE library collection: KMS28BM_JCRB cell viability assay (AID 1919874); note: nearly all actives have a fitted effect of over 35% in size
Method in brief: as §1

[19] = qHTS drug screen for cell cycle checkpoint inhibitors in PARPi-resistant BRCA-mutant ovarian cancer cell lines. (AID 1963452; calls by dose curve); conditions: PEO1/OlaR viability, CellTiter-Glo luminescence, 96 h; for Z-AUC: stronger effect = lower value
Method in brief: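 PEO1, PEO4 and PEO1/OlaR ovarian cancer cells, 600 per well, exposed 96 h at 37C to a dilution series. Viability read by CellTiter-Glo luminescence, normalized to DMSO and empty wells; activity summarized as Z-AUC.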

[20] = qHTS for identification of novel therapeutic agents for treatment of microphthalmiaassociated transcription factor (MiT) renal cell carcinoma (RCC) (AID 1963991; calls by dose curve); conditions: CellTiter-Glo, 48 h; for z-score: stronger effect = lower value
Method in brief: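 Viability of three TFE3-fusion renal carcinoma lines measured by CellTiter-Glo after 48 h treatment with each of 1912 compounds at 11 concentrations. Responses scaled between DMSO (100%) and empty wells (0%) before curve fitting.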

[21] = measured here: PEO1 parental Z-AUC
Potency is the fitted concentration of half-maximal effect.

CNC(=O)c1nn(C)c2c1C(C)(C)Cc1cnc(Nc3ccc(N4CCN(C)CC4)cc3)nc1-2
active: Potency [1] 4180 nM | Potency [2] 662 nM | Potency [3] 1480 nM | Potency [4] 1320 nM | Potency [5] 1180 nM | Potency [6] 1660 nM | Potency [7] 9350 nM | Potency [8] 935 nM | Potency [9] 2960 nM | Potency [10] 2640 nM | Potency [11] 743 nM | Potency [12] 8330 nM | Potency [13] 2640 nM | Potency [14] 2090 nM | Potency [15] 1480 nM | Potency [16] 13200 nM | Potency [17] 1050 nM | Potency [18] 2960 nM | Potency [19] 549 nM
-1.22: Z-AUC [19, 21]
-1.37: Z-AUC ([19]; measured here: PEO4 Z-AUC)

Cc1cc(C(=O)N2CCN(c3cccc(Cl)c3)CC2)n(-c2ccccc2)n1
-1.82: Z-AUC [19, 21]
active: Potency [1] 1870 nM | Potency [2] 132 nM | Potency [3] 1050 nM | Potency [4] 59 nM | Potency [5] 187 nM | Potency [6] 5260 nM | Potency [7] 296 nM | Potency [8] 20900 nM | Potency [9] 118 nM | Potency [10] 93.5 nM | Potency [11] 1320 nM | Potency [13] 3720 nM | Potency [14] 9350 nM | Potency [15] 5900 nM | Potency [16] 5900 nM | Potency [17] 148 nM | Potency [18] 132 nM
inactive: Z-AUC [19] -1.51
-1.79: Z-AUC ([19]; measured here: PEO4 Z-AUC)

Cc1[nH]nc2ccc(-c3cncc(OC[C@@H](N)Cc4ccccc4)c3)cc12
-1.59: Z-AUC [19, 21]
-1.81: Z-AUC ([19]; measured here: PEO4 Z-AUC)
active: Potency [1] 4180 nM | Potency [2] 935 nM | Potency [3] 4690 nM | Potency [4] 33.2 nM | Potency [5] 3320 nM | Potency [6] 2350 nM | Potency [7] 8330 nM | Potency [8] 59 nM | Potency [9] 935 nM | Potency [10] 590 nM | Potency [11] 833 nM | Potency [12] 590 nM | Potency [13] 1180 nM | Potency [15] 5900 nM | Potency [16] 9350 nM | Potency [17] 1180 nM | Potency [18] 296 nM
inactive: Z-AUC [19] -1.08

CCS(=O)(=O)c1cccc(-c2cc(C(=O)NC3CCN(C)CC3)c(C)c3[nH]c4ncc(C)cc4c23)c1
-0.883: Z-AUC ([19]; measured here: PEO4 Z-AUC)
active: Potency [1] 1870 nM | Potency [2] 1480 nM | Potency [3] 935 nM | Potency [4] 4180 nM | Potency [5] 1480 nM | Potency [6] 590 nM | Potency [7] 8330 nM | Potency [8] 935 nM | Potency [9] 833 nM | Potency [10] 526 nM | Potency [11] 935 nM | Potency [12] 118 nM | Potency [13] 935 nM | Potency [15] 5900 nM | Potency [16] 2640 nM | Potency [17] 526 nM | Potency [18] 833 nM
inactive: Z-AUC [19] -0.945
-0.937: Z-AUC [19, 21]

O=C(Cc1ccc(-c2ccc(OCCN3CCOCC3)cc2)cn1)NCc1ccccc1
inactive: Z-AUC [19] -0.749
active: Potency [1] 46.9 nM | Potency [2] 14.8 nM | Potency [3] 14.8 nM | Potency [4] 1 nM | Potency [5] 11.8 nM | Potency [6] 29.6 nM | Potency [7] 16.6 nM | Potency [8] 93.5 nM | Potency [11] 26.4 nM | Potency [12] 33.2 nM | Potency [14] 26.4 nM | Potency [15] 148 nM | Potency [16] 37.2 nM | Potency [17] 10.5 nM
-1.63: Z-AUC ([19]; measured here: PEO4 Z-AUC)
-0.848: Z-AUC [19, 21]

CC(C)c1cc(C(=O)N2Cc3ccc(CN4CCN(C)CC4)cc3C2)c(O)cc1O
inactive: Z-AUC [19] -1.06
-0.0282: Z-AUC ([19]; measured here: PEO4 Z-AUC)
-0.777: Z-AUC [19, 21]
active: Potency [1] 332 nM | Potency [2] 59 nM | Potency [3] 235 nM | Potency [4] 26.4 nM | Potency [5] 105 nM | Potency [6] 118 nM | Potency [7] 418 nM | Potency [8] 209 nM | Potency [9] 296 nM | Potency [10] 148 nM | Potency [11] 148 nM | Potency [12] 372 nM | Potency [13] 296 nM | Potency [14] 935 nM | Potency [15] 264 nM | Potency [16] 332 nM | Potency [17] 105 nM | Potency [18] 235 nM

CN1CCC(CNc2ccc3ncc(-c4cccc(OC(F)(F)F)c4)n3n2)CC1
-0.00259: Z-AUC ([19]; measured here: PEO4 Z-AUC)
-0.0601: Z-AUC [19, 21]
inactive: Z-AUC [19] -0.465
active: Potency [1] 18700 nM | Potency [2] 7430 nM | Potency [3] 20900 nM | Potency [4] 4690 nM | Potency [5] 14800 nM | Potency [6] 6620 nM | Potency [7] 23500 nM | Potency [8] 9350 nM | Potency [9] 5900 nM | Potency [10] 5900 nM | Potency [11] 7430 nM | Potency [12] 5900 nM | Potency [14] 5900 nM | Potency [15] 20900 nM | Potency [16] 23500 nM | Potency [18] 8330 nM

C=C1C(=CC=C2CCC[C@]3(C)[C@@H]([C@H](C)C=C[C@H](C)C(C)C)CC[C@@H]23)C[C@@H](O)C[C@@H]1O
0.821: Z-AUC ([19]; measured here: PEO4 Z-AUC)
inactive: Z-AUC [19] 0.703
0.5: Z-AUC [19, 21]
-1.36: z-score ([20]; TFE3-RCC UOK109 viability, measured here: UOK109 Z-AUC)
active: Potency [1] 13200 nM | Potency [2] 264 nM | Potency [3] 3320 nM | Potency [4] 11800 nM | Potency [5] 526 nM | Potency [6] 1660 nM | Potency [7] 14800 nM | Potency [8] 1050 nM | Potency [9] 1870 nM | Potency [10] 1320 nM | Potency [11] 132 nM | Potency [12] 2090 nM | Potency [13] 16600 nM | Potency [15] 14800 nM | Potency [16] 10500 nM | Potency [17] 526 nM | Potency [18] 209 nM | Potency ([20]; TFE3-RCC UOK109 viability, active = Z-AUC below -0.8 in all three lines) 418 nM
-1.08: z-score ([20]; TFE3-RCC viability, measured here: UOK145 Z-AUC)
-0.997: z-score ([20]; TFE3-RCC viability, measured here: UOK124 Z-AUC)
